This note sets out measurements from the supplement of paper PMC3842684.

In the test the test system is P. falciparum NF54-pfs16-GFP late (IV-V) stage gametocytes. The test is described as follows: relative % inhibition of viable gametocyte number; higher = more gametocytocidal. The conditions noted are these: 5 µM; stage: late (IV-V) gametocyte; incubation 72 h. Summed up: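 In 384-well poly-D-lysine imaging plates, NF54 pfs16-GFP gametocytes (magnet-isolated, early I/IIa on day 2 or late on day 8; 10% parasitaemia, 0.1% haematocrit) received compound in duplicate at 5 or 0.5 µM. Plates stood 72 h at 37°C in 5% CO2 and 5% O2, then overnight with MitoTracker Red before confocal imaging, where elongated GFP objects with MitoTracker signal above cut-off counted as viable. Relative inhibition was calculated against vehicle and positive-control wells on the same plate.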
As to `CC1CCN(Cc2c(O)ccc3cc(-c4nc5ccccc5s4)c(=O)oc23)CC1`, the relative % inhibition amounted to 18.4%.

As to `FC(F)(F)c1ccc(Nc2nnnc3ccccc23)cc1`, the relative % inhibition worked out at 7.26%.

On to `CC(C)OCc1cc(CN2CCN(c3cccc(Cl)c3)CC2)c(O)c2ncccc12`, for which the relative % inhibition was found to be 98.4%.

Take `Nc1ccn(C2O[C@H](CO)[C@@H](O)[C@H]2O)c(=O)n1` (stereo partly drawn): the relative % inhibition is -10.9%.

Turning to `COc1ccccc1CNC(=O)CCn1c(=O)[nH]c2ccsc2c1=O`, the relative % inhibition came out at 0%.

Turning to `C=C(C)CCC(C)N1CCC(N2CCC(C(=O)NCCc3ccccc3)CC2)CC1` (stereo not drawn), the relative % inhibition was -42.7%.

In the case of `OC(CNCc1ccccc1)Cn1c2ccccc2c2ccccc21` (stereo not drawn), the relative % inhibition came out at 84.7%.

For `CCOc1cc(Br)c(C(C)NC(=O)c2cccc(OC)c2)cc1OCC` (stereo not drawn), the relative % inhibition came out at 42.6%.

On to `COc1nc(Nc2ccc(C(C)C)cc2)nc(OC)n1`, for which the relative % inhibition was -10.9%.

In the case of `Cc1ccc(OCCCCCCNCCO)c(C)c1`, the relative % inhibition was -15.5%.

As for `COc1ccc(-c2nonc2NC(=O)c2cccc(Cl)c2)cc1OC`, the relative % inhibition was -2.96%.

Regarding `CCOC(=O)c1cnc2ccc(OC)cc2c1Nc1ccc(N2CCN(C)CC2)cc1`, the relative % inhibition worked out at 19.4%.

On to `O=C(CCc1ccccc1)c1ccccc1OCC(O)CN1CCCCC1` (stereo not drawn), for which the relative % inhibition was 48.2%.

Regarding `CC(C)CNC(=O)c1c(N)n(CCc2ccccc2F)c2nc3ccccc3nc12`, the relative % inhibition was 8.27%.

Regarding `CCOC(=O)c1ccc2nc(-c3ccccc3)cc(O)c2c1`, the relative % inhibition amounted to 102%.

With `Clc1ccc2[nH]c3c(NCCCN4CCOCC4)ncnc3c2c1`, the relative % inhibition is 17.7%.

In the case of `CCC(O)c1ccc(Br)cc1NC(=O)c1cccc(Cl)c1` (stereo not drawn), the relative % inhibition came out at 28.6%.

As for `CC(C)(C)CC(C)(C)NCC(O)COc1ccc2c(c1)CCC2` (stereo not drawn), the relative % inhibition was found to be 20.4%.

Consider `Cc1ccc(-c2nc3ccccc3o2)cc1NCc1cc(Cc2ccccc2)ccc1O`, for which the relative % inhibition is 48.6%.

As for `Cn1c(C(=O)c2cccc3ccccc23)nc2ccccc21`, the relative % inhibition worked out at 5.95%.

For the compound `O=c1nc(C=Cc2ccc(Br)cc2)oc2ccccc12`, the relative % inhibition came to 101%.

In the case of `Brc1ccc(Nc2nc3ccccc3nc2Nc2ccc(Br)cc2)cc1`, the relative % inhibition came out at 102%.

On to `O=C(CCl)NCCOc1ccc(Cl)cc1Cl`, for which the relative % inhibition is 5.3%.

For the compound `CCOc1c(Cl)cc(CNCC(O)c2ccccc2)cc1OC` (stereo not drawn), the relative % inhibition was determined as 57.1%.

In the case of `O=C(NC(c1ccccc1)c1ccc2cccnc2c1O)c1ccccc1` (stereo not drawn), the relative % inhibition worked out at 86.9%.

On to `Cc1ccc2cc3c(N)c4c(C)ccc(C)c4nc3nc2c1`, for which the relative % inhibition worked out at 50.1%.

As for `CCOc1ccc(-c2nonc2NC(=O)c2cccc(C)c2)cc1OCC`, the relative % inhibition was 18.4%.

On to `Cn1c(=O)c2cc(C(=O)NCCCN3CCCCCC3)sc2c2ccccc21`, for which the relative % inhibition was -0.0726%.

For the compound `Cc1ccc(-c2cc3c(nn2)-c2ccccc2C3=O)cc1`, the relative % inhibition came out at 70.6%.

As to `CCCN(CCC)CC(O)COc1ccccc1C(=O)Nc1ccccc1` (stereo not drawn), the relative % inhibition turned out to be 65.1%.

With `CCOc1ccc(C=Cc2nc(=O)c3ccccc3o2)cc1`, the relative % inhibition was found to be 21.6%.

Consider `Cc1ccccc1OCCSc1nc2ccc(NC(=O)c3ccccc3)cc2s1`, for which the relative % inhibition worked out at 12.9%.

In the case of `CCOc1cc(Cl)c(C(C)NC(=O)c2ccccc2)cc1OCC` (stereo not drawn), the relative % inhibition came to 38.7%.

With `CCCCCCc1cc2cc(-c3csc(C=Cc4ccccc4)n3)c(=O)oc2cc1O`, the relative % inhibition was 104%.

On to `Clc1ccc2c(N3CCCC3)ccnc2c1`, for which the relative % inhibition was -4.99%.

On to `COc1cccc(C=Cc2nc(=O)c3ccccc3o2)c1OC`, for which the relative % inhibition stood at 94%.

Take `Cc1cc(NC(=O)c2ccc(-c3ccccc3)cc2)no1`: the relative % inhibition was determined as 36.8%.

In the case of `CCc1c(C)c(=N)c2ccccc2n1C`, the relative % inhibition was -7.51%.
